# Values joined by “and” are separate entries in the source; they are usually repeats but may differ in a detail not shown here. Identical values can stand only once. ± gives the standard deviation of the averaged measurements.
# Tested on: TDF
# Test: cell number relative to DMSO (% of DMSO); higher = more cells (less growth inhibition / toxicity)
# Conditions: concentration: 10 µM; 24 h
# Summary of the method: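 In 384-well plates holding 800 HCC1569 or TDF cells per well in RPMI with 10% FBS, compounds were tested at 10 µM for 24 h at 37 °C in triplicate. Fixation used 3.7% formaldehyde. Staining used a rabbit anti-H1.0 antibody with an AlexaFluor 647 secondary, plus DAPI. Each value, H1.0 nuclear intensity or cell number, is a median of replicates shown as percent of the plate control, and HCC1569 values were smoothed for positional effects.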
# 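Note: TDF denotes transformed human dermal fibroblasts of mesenchymal origin.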
row,SMILES,cell number
1,Nc1c2c(nc3ccccc13)CCCC2O.O=C(O)C=CC(=O)O (stereo not given) [Hydroxytacrine maleate],103
2,CC1C(=O)OC2CC34C5CC(C(C)(C)C)C36C(OC(=O)C6O)OC4(C(=O)O5)C21O (stereo not given) [Ginkgolide A],99 ± 3
3,O=P(O)(O)C(Cl)(Cl)P(=O)(O)O [Clodronic acid],103
4,O=C([O-])CCCc1ccccc1.[Na+] [Sodium Phenylbutyrate],106
5,CN(Cc1cc(Br)cc(Br)c1N)C1CCCCC1 [Bromhexine],110
6,O=c1c(OC2OC(C(O)CO)C(O)C2O)c(-c2ccc(O)c(O)c2)oc2cc(O)cc(O)c12 (stereo not given) [Isoquercitrine],105
7,CN(C)CCN(Cc1cccs1)c1ccccn1.Cl [Methapyrilene hydrochloride],95.7
8,C=C1NC(=O)C2=C(CCSC2)N1,99.5
9,"Nc1ccn(C2CCC(CO)O2)c(=O)n1 (stereo not given) [""2',3' - Dideoxycytidine""]",87.5
10,Nc1nc(=O)c2ncn(COC(CO)CO)c2[nH]1 [Ganciclovir],99.6 ± 5.2
11,O=C1Nc2ccc(I)cc2C1=Cc1cc(Br)c(O)c(Br)c1,103
12,C[N+](C)(C)CCOC(N)=O [Carbamylcholine],107
13,CC(N)(Cc1ccc(O)c(O)c1)C(=O)O [L-alpha-Methyl DOPA],98.5
14,O=C(Nc1cccc(Nc2cc(Nc3cccc(C(F)(F)F)c3)ncn2)c1)C1CC1 [EGFR Inhibitor],8.22
15,"O=C1Nc2cc(Br)ccc2C1=C1N=c2ccccc2=C1NO [(2'Z,3'E)-6-Bromoindirubin-3'-oxime]",61.4
16,CCCC(CCC)C(=O)O [Valproic acid],111
17,O=C(c1ccc2c(c1)OCCO2)N1CCCCC1,92.2
18,Nc1nc(Cl)nc2c1ncn2C1OC(COP(=O)([O-])OP(=O)([O-])OP(=O)([O-])[O-])C(O)C1O.[Na+].[Na+].[Na+].[Na+] (stereo not given) [2-Chloroadenosine triphosphate tetrasodium],99
19,NS(=O)(=O)c1cc2c(cc1Cl)NC(C(Cl)Cl)NS2(=O)=O (stereo not given) [Trichloromethiazide],105
20,C[N+](C)(C)C(Cc1c[nH]c(=S)[nH]1)C(=O)[O-] (stereo not given) [Ergothioneine],103

row,SMILES,cell number
1,CC(C(=O)O)c1ccc2c(c1)Cc1cccnc1O2 (stereo not given) [Pranoprofen],94.7
2,CCN(CC)CC(=O)Nc1c(C)cccc1C.Cl [Lidocaine hydrochloride],101
3,CCN1CCCC1CNC(=O)c1c(O)c(Cl)cc(Cl)c1OC.O=C(O)C(O)C(O)C(=O)O [S(+)-Raclopride L-tartrate],105
4,O=C(Nc1ncc(-c2cc(C(F)F)nn2-c2c(Cl)cccc2Cl)s1)C1CC1,9.11
5,COc1cc(C(=O)OCCC[NH+]2CCC[NH+](CCCOC(=O)c3cc(OC)c(OC)c(OC)c3)CC2)cc(OC)c1OC.[Cl-].[Cl-] [Dilazep hydrochloride],90.1
6,CC(C)OC(=O)C(C)(C)Oc1ccc(C(=O)c2ccc(Cl)cc2)cc1 [Fenofibrate],106.6 ± 0.69
7,CCOC(=O)C(CCc1ccccc1)NC(C)C(=O)N1Cc2ccccc2CC1C(=O)O (stereo not given) [Quinapril],101
8,CCCCCCCCCCCCCCCC(=O)OC1C(SC)OC(C(NC(=O)C2CC(CCC)CN2C)C(C)Cl)C(O)C1O.Cl (stereo not given) [Clindamycin palmitate.HCl],101
9,Cc1[nH]c2ccccc2c1C1=C(NCCc2ccc(F)cc2)C(=O)N(C)C1=O,59
10,c1ccc(-c2[nH]ncc2-c2ccnc3ccccc23)nc1 [TGF-b RI Kinase Inhibitor],103
11,Cn1cc(C=C2C(=O)Nc3ccc(S(N)(=O)=O)cc32)c2ccccc21 [Syk Inhibitor],95.3
12,"O=C1c2c(O)cc(O)cc2OC(c2ccc(O)c(O)c2)C1O (single isomer, unassigned; (+)) [(+)-Taxifolin]",83.9
13,Cc1nc(C)c(C)nc1C [Tetramethylpyrazine],108
14,"CCCCCC=CCC=CCC=CCC=CCCCCCC(=O)O [7(Z), 10(Z), 13(Z), 16(Z)-Ocosatetraenoic Acid]",114
15,O=C(O)c1ccc(O)c2ncccc12 [8-hydroxy-5-quinolinecarboxylic acid],99.2
16,CCNC(=O)C1OC(n2cnc3c(N)nc(NCCc4ccc(CCC(=O)O)cc4)nc32)C(O)C1O.Cl (stereo not given),96
17,CCC1C(=O)OCC1Cc1cncn1C.Cl (stereo not given) [Pilocarpine.HCl],94.48 ± 0.24
18,COc1ccccc1N1CCN(CCCCNS(=O)(=O)c2cccc3c(N(C)C)cccc23)CC1.O=C(O)C=CC(=O)O [Cortexolone maleate],99.8
19,CCCC[C@@H](C=O)NC(=O)[C@H](CC(C)C)NC(=O)[C@H](CC(C)C)NC(C)=O,32.2
20,CN(C)c1ccc(C=C2C(=O)Nc3ccccc32)cc1,86.6 and 102 and 98.2

# — the supplement of paper PMC7156485
